{"source": "PubChem BioAssay (NCATS)", "note": "Results filed as inconclusive are left out. The source made the active and inactive calls. Calls follow the shape of the dose curve; as a rule, active = well fitted cell-killing curve with a large enough effect; inconclusive = small, poorly fitted or top-dose-only effect; inactive = flat fitted curve, though single readings scatter. Bridge positions count the residues as written; N and C are the ends. Square brackets hold non-standard residues; d marks the D form. Side chains are listed from the residue outwards. Peptide text beside a SMILES is read from it. * marks the point of attachment. ξ: configuration not given here. Phg(4-OMe) = COc1ccc([C@H](N)C(=O)O)cc1; d(aIle) = CC[C@H](C)[C@@H](N)C(=O)O; d(aThr) = C[C@@H](O)[C@@H](N)C(=O)O; NMeF = CN[C@@H](Cc1ccccc1)C(=O)O; Isobutyryl = CC(C)C(=O)*; ξL = CC(C)CC(N)C(=O)O", "data": [{"test": "COV-362 Cancer Cell Toxicity qHTS against the NCATS CANVASS Library (AID 1347352); also: potency is read from the fitted curve at half-maximal effect; as to activity change, negative = cytotoxicity: % is scaled to controls: 0 for no effect and ±100 for the full control effect", "conditions": "COV-362 viability, CellTiter-Glo luminescence, 72 h; series mostly up to 38.3 µM; activity change, negative = cytotoxicity: at the top concentration", "text": "Natural products and their derivatives continue to be wellsprings of nascent therapeutic potential. However, many laboratories have limited resources for biological evaluation, leaving their previously isolated or synthesized compounds largely or completely untested. To address this issue, the Canvass library of natural products was assembled (https://tripod.nih.gov/canvass), in collaboration with academic and industry researchers, for quantitative high-throughput screening (qHTS) across a diverse set of cell-based and biochemical assays. The pure (>85% purity by liquid chromatography/mass spectrometry [LC/MS]) Canvass library of 346 natural products were submitted by 45 academic laboratories and companies around the world. We collected pure natural products to circumvent deconvolution and structure elucidation due to time and resource limitations. The library was formatted into 1536-well plates and evaluated in 50 qHTS (in an 11-pnt concentration series) bioassays with broad scope of disease-relevant mechanisms. The resulting data set from 50 different assays was then systematically analyzed to identify overall trends and specific natural products with interesting biological activities. Reported herein are the results of each individual qHTS and their corresponding assay protocol. National Center for Advancing Translational Sciences (NCATS), Rockville, MD National Institute of Health (NIH), Bethesda, Maryland\nCancer Cell Toxicity COV-362, OV-KATE, OV-SAHO, UWB1.289, UWB1.289-WTBRCA1, HEK-293, HPAF-II, Panc-1005, SW1088, and U-118MG-screen protocol. 1. In a 1536 well, white solid bottom tissue culture plates (Corning 7494), corresponding cells (COV-362, OV-KATE, OV-SAHO, UWB1.289, UWB1.289-WTBRCA1, HEK-293, HPAF-II, Panc-1005, SW1088, or U-118MG) were dispensed in each well at a final concentration of 1000 cells / well (6uL volume) using the Multidrop Combi (Thermo Fisher Scientific) dispenser. 2. The plates were incubated for 4 hours at 37 degrees C/5% CO2/95% Rh. 3. Compounds were pin transferred (~23nL volume) via Wako Pin-tool (Wako Automation, Richmond VA) equipped with a 1536 pin head. The assay plates were treated with compounds in an 11-pnt concentration series with a final concentration range of […] to 85uM. 4. Bortezomib was used as a single dose control (0.5mM column 4, rows 1 - 32) at a final concentration of 1.9uM and as a 16pnt titration (1mM; 1:2 dilution; 16-points; n = 2; column 3, rows 1 - 32) with final concentration range of 0.1nM - 3.8uM. 5. The assay plates were incubated for 72 hours at 37 degrees C/5% CO2/95% Rh. 6. 3uL CellTiter-Glo detection reagent was then added to the plates (columns 2 - 48, rows 1 - 32) and incubated at room temperature for additional 15min. 7. Luminescence signal was acquired via the ViewLux plate reader (PerkinElmer) using a clear filter, 2 second exposure and 2x binning settings.", "values": [{"smiles": "CC(CCC[C@]1(C)C(=O)C=C[C@@]23C[C@]4(C)O[C@@H](C[C@@H]4[C@H]2O)C31)C(=O)O", "note": "(stereo not given in full)", "activity change, negative = cytotoxicity": "-0.964% (inactive)"}, {"smiles": "CN1CC[C@]2(c3cccc4c3N[C@H]3N(C)CC[C@@]43[C@]34CCN(C)[C@H]3Nc3ccccc34)c3ccccc3N[C@H]12", "Potency": "14.9 µM (active)"}, {"smiles": "C=C[C@@]1(C)CC[C@@H]([C@H](C)C(C)=O)O1", "activity change, negative = cytotoxicity": "-0.929% (inactive)"}, {"smiles": "C=C1[C@@]2(C)CC3C4(C)CCC(O)C(C)(C)C4CCC3(C)[C@]1(C(=O)OC)C(=O)C(C)(O)C2=O", "note": "(stereo not given in full)", "activity change, negative = cytotoxicity": "-0.756% (inactive)"}, {"smiles": "C[C@H]1C=C[C@H]2CCCC[C@@H]2[C@H]1C(=O)[C@H]1CC2=C(C(=O)O)CCN2C1=O", "activity change, negative = cytotoxicity": "-3.65% (inactive)"}, {"smiles": "C/C=C(/C)c1c(Cl)c(OC)c(C)c2c1Oc1c(Cl)c(O)c(Cl)c(C)c1C(=O)O2", "activity change, negative = cytotoxicity": "-16.1% (inactive)"}, {"smiles": "C/C=C1/C2=CCCN3C(=O)O[C@H]([C@H]1O)[C@H]23", "activity change, negative = cytotoxicity": "-7.13% (inactive)"}, {"smiles": "COC(=O)[C@]1([C@H]2CCC(=O)O2)CC(=O)c2c(O)cc(C)cc2O1", "activity change, negative = cytotoxicity": "-2.44% (inactive)"}, {"smiles": "C=C[C@]1(C)CC[C@@H]([C@H](C)C(=O)CC=C(C)C)O1", "activity change, negative = cytotoxicity": "0% (inactive)"}, {"smiles": "O=C1c2c(O)cc(O)cc2OC(c2ccc(O)cc2)C1O", "note": "(stereo not given)", "activity change, negative = cytotoxicity": "0.15% (inactive)"}, {"smiles": "CC(C)C[C@@H]1c2c(O)c(C=O)c(O)c(C=O)c2O[C@]2(C)C=C[C@@H](C(C)C)C[C@H]12", "activity change, negative = cytotoxicity": "-8.3% (inactive)"}, {"smiles": "COC12OC1(C13OC1(OC)C(=O)c1cc4cc(C)oc(=O)c4c(O)c1C3O)C(O)c1c(cc3cc(C)oc(=O)c3c1O)C2=O", "note": "(stereo not given)", "activity change, negative = cytotoxicity": "4.82% (inactive)"}, {"smiles": "C/C=C(/C)c1c(Cl)c(O)c(C)c2c1Oc1c(Cl)c(O)c(Cl)c(C)c1C(=O)O2", "activity change, negative = cytotoxicity": "-13.1% (inactive)"}, {"smiles": "C=C1CC[C@@H](Br)C(C)(C)[C@]12CC=C(C)C(=O)C2", "activity change, negative = cytotoxicity": "-14.1% (inactive)"}, {"smiles": "COc1c(O)cc(O)c2c(=O)cc(-c3ccccc3)oc12", "activity change, negative = cytotoxicity": "-19.5% (inactive)"}, {"smiles": "CC(=O)O[C@H]1c2ccccc2-c2c3c(cc4c2[C@@H]1N(C(C)=O)CC4)OCO3", "activity change, negative = cytotoxicity": "-26.1% (inactive)"}, {"smiles": "C[C@H](CCC(O)C(C)(O)CO)[C@@]1(O)CC[C@@]2(C)C3=C(CC[C@@]21C)[C@@]1(C)CCC(OC(=O)CCC(=O)O)C(C)(C)[C@@H]1CC3", "note": "(stereo not given in full)", "activity change, negative = cytotoxicity": "-1.05% (inactive)"}, {"smiles": "CO/C=C/C(=O)c1cc2cnc3c(N)cc(=NC(=O)C(C)C)c([nH]1)c23", "Potency": "0.211 µM (active)"}, {"smiles": "Cc1cc(O)cc2c1C(=O)c1c(O)cc(O)cc1C2=O", "activity change, negative = cytotoxicity": "2.88% (inactive)"}, {"smiles": "C/C1=C/[C@@H](C)[C@H](O)[C@@H](O)/C=C/CC/C=C/C(=O)O[C@@H]1[C@H](C)C(=O)CCCC1CC(=O)NC(=O)C1", "activity change, negative = cytotoxicity": "-6.99% (inactive)"}, {"smiles": "O=C1CC(c2ccc(O)cc2)Oc2cc(O)cc(O)c21", "note": "(stereo not given)", "activity change, negative = cytotoxicity": "0% (inactive)"}, {"smiles": "CCC(=O)N[C@@H](C[C@H](C)C(Cl)(Cl)Cl)C(=O)N1C(=O)C=C(OC)[C@@H]1CC(C)C", "activity change, negative = cytotoxicity": "0% (inactive)"}, {"smiles": "O=Cc1ccc2n1C[C@]1(C[C@H](O)[C@@H](CO)O1)OC2", "activity change, negative = cytotoxicity": "4% (inactive)"}, {"smiles": "CC[C@H](C)[C@H]1NC(=O)[C@@H](NC(=O)C(C)C)[C@@H](C)OC(=O)[C@H](COC(=O)CNC(C)=O)NC(=O)[C@@H]([C@@H](C)O)NC(=O)[C@H](Cc2ccccc2)N(C)C(=O)[C@H](c2ccc(OC)cc2)NC1=O", "note": "(Isobutyryl-T[d(aIle)][Phg(4-OMe)][NMeF][d(aThr)]S([Gly-Ac]); ester 1-C)", "activity change, negative = cytotoxicity": "-2.3% (inactive)"}, {"smiles": "O=Cc1ccc2n1C[C@]1(OC2)O[C@H](CO)[C@@H](O)[C@@H]1O", "activity change, negative = cytotoxicity": "-0.935% (inactive)"}, {"smiles": "O=c1cc(-c2ccc(O)c(O)c2)oc2cc(O[C@@H]3O[C@H](CO)[C@@H](O)[C@H](O)[C@H]3O)cc(O)c12", "activity change, negative = cytotoxicity": "-4.86% (inactive)"}, {"smiles": "CC(C)[C@]12CC[C@@]3(C)[C@H](C)CC[C@H](O)[C@@]3(CC1)c1cc3c(cc12)[nH]c1ccccc13", "activity change, negative = cytotoxicity": "-21.3% (inactive)"}, {"smiles": "C/C=C(/C)c1cc(O)c(C)c2c1Oc1cc(O)cc(C)c1C(=O)O2", "activity change, negative = cytotoxicity": "-4.09% (inactive)"}, {"smiles": "C[C@]12CCC[C@](C)(C(=O)O)[C@@H]1CC[C@@]1(C)c3cocc3CC[C@H]21", "activity change, negative = cytotoxicity": "3.64% (inactive)"}, {"smiles": "C[C@@]12CCC[C@@](C)(C(=O)O)[C@H]1C[C@@H](O)[C@@]13C[C@@H](CC[C@@H]21)[C@](C)(O)C3", "activity change, negative = cytotoxicity": "-2.4% (inactive)"}, {"smiles": "O=c1cc(-c2ccc(O)cc2)oc2cc(O)c([C@@H]3OC(CO)[C@H](O)[C@@H](O)[C@H]3O)c(O)c12", "note": "(stereo not given in full)", "activity change, negative = cytotoxicity": "0% (inactive)"}, {"smiles": "CC[C@@H](C)[C@H]1NC(=O)C(CC(C)C)NC(=O)[C@@H](CC(C)C)NC(=O)[C@H](Cc2c[nH]c3ccccc23)NC(=O)CNC(=O)[C@@H](CC(N)=O)NC1=O", "note": "(stereo partly drawn) (cyclo(GW[dL][ξL][dI][dN]))", "activity change, negative = cytotoxicity": "-15.7% (inactive)"}, {"smiles": "C/C(=C\\[C@H](C)C(=O)/C=C/CC1CC(=O)NC(=O)C1)[C@@H]1OC(=O)/C=C/CC/C=C/C[C@@H](O)[C@@H]1C", "Potency": "2.36 µM (active)"}, {"smiles": "CC[C@@H]1C[C@@]2(CC)OC(=O)[C@@]3(CC)[C@H](CC)[C@@H]1[C@@H]23", "activity change, negative = cytotoxicity": "4.03% (inactive)"}, {"smiles": "COc1cc2c(c(O)c1O)C(=O)c1c(coc1C)C2=O", "Potency": "13.3 µM (active)"}, {"smiles": "CO[C@H]1[C@@H](OC(=O)/C(C)=C\\[C@@H]2O[C@@H]2[C@H]2O[C@H]2C)[C@H](O)[C@H](OCC23C[C@@H]4[C@H](C)CC[C@H]4C4(C=O)CC2C=C(C(C)C)C34C(=O)O)O[C@@H]1C", "note": "(stereo not given in full)", "activity change, negative = cytotoxicity": "-11.7% (inactive)"}, {"smiles": "COc1ccc([C@@H]2c3cc4c(cc3C(=O)C(C)C2C)OCO4)cc1OC", "note": "(stereo not given in full)", "activity change, negative = cytotoxicity": "-3.02% (inactive)"}, {"smiles": "C=C(C)CC[C@H](Cc1c(O)cc(O)c2c1O[C@H](c1ccc(O)cc1)CC2=O)C(=C)C", "activity change, negative = cytotoxicity": "-23.9% (inactive)"}, {"smiles": "C=C1CC[C@@H](O[C@H]2C[C@@](O)([C@H](C)NC(=O)c3[nH]c(C)c(Cl)c3Cl)[C@H](O)[C@@H](C)O2)[C@@H]2C=C[C@H](C)C(/C(O)=C3/C(=O)[C@H](C(C)C)N([C@@H]4O[C@H](C)[C@H](OC(N)=O)[C@H](OC(C)=O)[C@@H]4OC)C3=O)[C@@H]12", "note": "(stereo not given in full)", "activity change, negative = cytotoxicity": "-4.91% (inactive)"}, {"smiles": "C=C1C(=O)O[C@H]2[C@H]1CCC(C)=C1CC[C@@](C)(O)[C@@H]12", "Potency": "16.7 µM (active)"}]}]}
